Holding throughout (test): qHTS profiling for inhibitors of Plasmodium falciparum proliferation (AID 504749); also: nearly all actives have a fitted effect of over 60% in size
Common to all, as to settings: P. falciparum in erythrocytes, SYBR Green DNA, 72 h; series mostly up to 28.7 µM
For orientation: Quantitative high-throughput screening tests each substance at several concentrations.

In one experiment the test system is CP256. The method in brief:
(§1)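 Parasite proliferation within erythrocytes, 72 h exposure. Endpoint: SYBR Green I fluorescence after overnight lysis at room temperature. Controls: 0.29 uM artemisinin, DMSO.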

Another experiment has as its system CP260. Summed up: as §1
The subject of a further experiment is CP262. The method in brief: as §1
A further experiment has as its system CP266. The method in brief:
as §1

The next experiment concerns CP268. Summed up:
as §1

The next experiment deals with CP269. Summed up:
as §1

A further experiment deals with CP286. Summed up:
as §1

The next experiment has as its system CP291. The method in brief: as §1
The next experiment concerns CP305. The method in brief:
as §1

The test system of the next experiment is CP315. Summed up: as §1
For a further experiment, the system named is CP329. Summed up:
as §1

The subject of another experiment is CP335. Summed up: as §1
The subject of another experiment is DFO2036. Summed up: as §1
A further experiment relates to DIV14. The method in brief: as §1
A further experiment deals with DIV17. Summed up:
as §1

In the next experiment the test system is Dd2. Summed up: as §1
The next experiment concerns CP265. Summed up: as §1
For a further experiment, the system named is CP297. Summed up:
as §1

In the next experiment the test system is CP325. Summed up: as §1
The next experiment has as its system DIV30. Summed up:
as §1

Records with an inconclusive call do not appear. Active and inactive are the calls of the source. Calls follow the shape of the dose curve; as a rule, active = well fitted inhibition curve with a large enough effect; inconclusive = small, poorly fitted or top-dose-only effect; inactive = flat fitted curve, though single readings scatter.
Potency is read from the fitted curve at half-maximal effect.

Regarding `CC(=O)[C@]1(O)Cc2c(O)c3c(c(O)c2[C@@H](O[C@H]2C[C@H](N)[C@H](O)[C@H](C)O2)C1)C(=O)c1ccccc1C3=O`, the Potency in the experiment with CP256 is 10 µM (active); in the experiment with CP260 it was 2 µM (active); with CP262, 12 µM (active); in the experiment on CP266 it was 8.49 µM (active); in the experiment with CP268 it was 9.53 µM (active); in the experiment with CP269 it was 10.7 µM (active). Further, the Potency in the experiment with CP286 was 1.41 µM (active); in the experiment with CP291, 9.53 µM (active); in the experiment on CP305, 8.49 µM (active); in the experiment with CP315, 15.1 µM (active); in the experiment on CP329, 10.7 µM (active); in the experiment with CP335, 1.69 µM (active). Also, the Potency is 3.55 µM (active) with DFO2036, 4.78 µM (active) in the experiment with DIV14, 4.78 µM (active) in the experiment on DIV17 and 0.158 µM (active) in the experiment with Dd2.
For the compound `CC(N=C(NC#N)Nc1ccncc1)C(C)(C)C` (configuration not stated), the Potency result in the experiment with CP256, in the experiment with CP260, in the experiment with CP265, in the experiment on CP266, in the experiment with CP268 and in the experiment with CP269 was “inactive” each time. Besides, the Potency entry with CP286, in the experiment on CP291, with CP297, in the experiment on CP305, with CP315 and with CP325 was “inactive” each time. Also, the Potency result in the experiment on CP329, with CP335, in the experiment with DFO2036, in the experiment with DIV14, with DIV17 and in the experiment with DIV30 was “inactive” in each case. Besides, the Potency entry in the experiment on Dd2 is “inactive”.
Regarding `CCOC(=O)C1=C(C)NC(C)=C(C(=O)OC)C1c1cccc(Cl)c1Cl` (configuration not stated), the Potency result in the experiment on CP256, with CP260, in the experiment with CP262, with CP265, in the experiment with CP266 and with CP268 was “inactive” in each case. In addition, the Potency entry in the experiment on CP269, in the experiment on CP286, with CP297, with CP305, in the experiment with CP315 and with CP325 was “inactive” each time. Moreover, the Potency entry in the experiment with DFO2036, in the experiment on DIV14, in the experiment with DIV17, in the experiment on DIV30 and in the experiment on Dd2 was “inactive” in each case.
With `C#CCN(C)CCCOc1ccc(Cl)cc1Cl`, the Potency entry with CP256, with CP260, in the experiment with CP262, with CP265, in the experiment on CP266 and in the experiment with CP268 was “inactive” each time. Moreover, the Potency result in the experiment with CP269, in the experiment on CP286, in the experiment on CP291, in the experiment with CP297, in the experiment on CP305 and in the experiment with CP315 was “inactive” each time. In addition, the Potency result with CP325, in the experiment with CP329, in the experiment with CP335, with DFO2036, in the experiment with DIV14 and with DIV30 was “inactive” in each case. For the same compound, the Potency result with Dd2 is “inactive”.
For the compound `CCO/C([O-])=N/c1c[n+](N2CCOCC2)no1`, the Potency entry with CP256, in the experiment with CP260, in the experiment with CP262, in the experiment on CP265, in the experiment with CP266 and with CP268 was “inactive” each time. Also, the Potency result in the experiment with CP269, in the experiment with CP286, with CP291, in the experiment with CP297, with CP305 and with CP315 was “inactive” each time. The Potency result with CP329, in the experiment on CP335, with DFO2036, in the experiment on DIV14, in the experiment on DIV17 and in the experiment with DIV30 was “inactive” in each case. Further, the Potency result in the experiment on Dd2 was “inactive”.
With `CN(C(=O)CCCOc1ccc2[nH]c(=O)ccc2c1)C1CCCCC1`, the Potency result with CP256, in the experiment on CP260, in the experiment on CP262, in the experiment with CP265, in the experiment with CP268 and in the experiment on CP269 was “inactive” each time. Moreover, the Potency result in the experiment on CP286, in the experiment with CP305, in the experiment with CP315, in the experiment on CP325, in the experiment on CP329 and with CP335 was “inactive” throughout. In addition, in the experiment on DFO2036, the Potency entry was “inactive”.
On to `O=C1CC2(CCCC2)CC(=O)N1CCCCN1CCN(c2ncccn2)CC1`, for which the Potency entry in the experiment with CP256, in the experiment on CP260, with CP262, in the experiment with CP265, in the experiment with CP266 and in the experiment on CP268 was “inactive” in each case. For the same compound, the Potency result in the experiment with CP269, in the experiment with CP286, with CP291, in the experiment with CP297, with CP305 and in the experiment on CP315 was “inactive” throughout. The Potency entry in the experiment on CP325, in the experiment with CP329, in the experiment on CP335, in the experiment on DFO2036, in the experiment with DIV30 and with Dd2 was “inactive” throughout.
Take `CC(=O)Nc1nnc(S(N)(=O)=O)s1`: the Potency entry with CP256, with CP260, with CP262, in the experiment with CP265, with CP266 and in the experiment on CP268 was “inactive” each time. The Potency entry in the experiment with CP269, in the experiment on CP286, in the experiment on CP291, in the experiment on CP297, with CP305 and in the experiment on CP315 was “inactive” throughout. Further, the Potency result with CP325, in the experiment with CP329, with CP335, with DFO2036, in the experiment on DIV17 and in the experiment on DIV30 was “inactive” in each case. For the same compound, the Potency entry in the experiment on Dd2 was “inactive”.
For the compound `Cc1ccc(S(=O)(=O)NC(=O)NN2CCCCCC2)cc1`, the Potency result in the experiment on CP256, in the experiment with CP260, with CP265, in the experiment with CP266, in the experiment on CP268 and in the experiment on CP269 was “inactive” each time. Further, the Potency entry in the experiment with CP286, with CP291, in the experiment on CP297, in the experiment with CP305, in the experiment with CP315 and in the experiment on CP325 was “inactive” in each case. The Potency result in the experiment with CP329, in the experiment with CP335, with DFO2036, in the experiment on DIV14, in the experiment on DIV17 and in the experiment with DIV30 was “inactive” throughout. Moreover, in the experiment on Dd2, the Potency result is “inactive”.
Turning to `CC[N+](C)(C)c1cccc(O)c1`, the Potency result in the experiment on CP256, with CP260, in the experiment on CP262, with CP265, in the experiment on CP266 and with CP268 was “inactive” throughout. Further, the Potency result in the experiment with CP269, with CP286, in the experiment with CP291, in the experiment with CP297, in the experiment with CP305 and in the experiment with CP315 was “inactive” in each case. Also, the Potency entry in the experiment with CP325, in the experiment with CP329, in the experiment with CP335, in the experiment with DFO2036, with DIV14 and with DIV30 was “inactive” in each case. Further, in the experiment on Dd2, the Potency result was “inactive”.
With `NC(N)=NC(=O)Cc1c(Cl)cccc1Cl`, the Potency with CP256 was 12.6 µM (active); in the experiment on CP260, 10 µM (active); in the experiment on CP262, 4.26 µM (active); in the experiment with CP329, 6.01 µM (active); with CP335, 9.53 µM (active); with DFO2036, 10 µM (active). Besides, the Potency result in the experiment on CP266, in the experiment with CP268, with DIV14 and with DIV17 was “inactive” each time.
Regarding `Cc1ccc(=O)n(-c2ccccc2)c1`, the Potency result in the experiment on CP256, in the experiment on CP260, with CP262, with CP265, in the experiment with CP268 and in the experiment on CP269 was “inactive” throughout. In addition, the Potency entry with CP286, in the experiment on CP291, in the experiment on CP297, in the experiment with CP305, with CP315 and with CP325 was “inactive” each time. Also, the Potency entry with CP329, with CP335, in the experiment with DFO2036, in the experiment on DIV14, in the experiment with DIV17 and in the experiment on DIV30 was “inactive” each time. The Potency entry in the experiment on Dd2 is “inactive”.

The values are drawn from PubChem BioAssay (NCATS).
